# PubChem BioAssay AID540333 (Southern Research Specialized Biocontainment Screening …, 2011)
# In all, about 10,000 compounds went through this assay and about 320 (3.2%) were called active. Many of the other results were omitted from the sample, so actives are more common in it than they were. Unmarked numbers belong to inactive results. Rule as the data show it: active = CPE inhibition mostly above about 9.1% (no sharp cut-off); inactive = mostly below about 7.2%.
# Experiment: antivirals protecting cells from dengue CPE – CPE readout, HTS (AID 540333)
# Settings: Dengue virus CPE inhibition in host cells, at 20 µM; hits give high values
row,Compound,CPE inhibition
1,O=C(COC(=O)Cc1c[nH]c2ccccc12)Nc1cccc2ccccc12,0.635%
2,CCC(C)NC(=S)N1CCN(C(c2ccccc2)c2ccccc2)CC1 (centres undefined),11% (active)
3,O=C1c2ccccc2C(=O)c2c1cccc2N1CCCC1,0.885%
4,O=C1CCCc2[nH]c3cccc(/C(=C/c4ccccc4)c4ccccc4)c3c21,22.5% (active)
5,COc1ccc(/C=N/OCC(=O)NC(c2ccccc2)c2ccccc2)cc1OC,7.42%
6,CCn1c(C)cs/c1=N\C(=S)Nc1ccccc1C,0.08%
7,Cc1csc(NC(=O)[C@@H](NC(=O)c2ccccc2)C(C)C)n1,0.86%
8,COc1ccc(NS(=O)(=O)c2ccc(C)c(NC(=O)NC3CCCCC3)c2)cc1,7.27% (active)
9,Cc1ccc(-n2[nH]c3c4c(ccc3c2=O)C(=O)c2ccccc2C4=O)cc1,17% (active)
10,O=C(COC(=O)c1c(Cl)ccc(Cl)c1Cl)NC(=O)NCc1ccccc1,0.78%
11,CC(C)(C)N1C(=O)[C@H]2[C@@H](c3ccc(Br)cc3)N3C(=O)N(c4ccccc4)C(=O)[C@@]3(C)[C@H]2C1=O,2.17%
12,CCOc1ccc(/C=C/C(=O)Nc2ccccc2C(F)(F)F)cc1,inactive
13,CCOc1cc(/C=C2\C(=O)N(CCc3ccc(OC)c(OC)c3)C(C)=C2C(=O)OC)ccc1O,2.62%
14,CC(=O)c1cccc(NC(=O)CCCOc2ccc(C)cc2)c1,inactive
15,CCCCN(C)C(=S)Nc1ccc(Oc2ccccc2)cc1,3.21%
16,CC(C)CNC(=O)c1ccccc1NC(=O)/C=C/c1cccc([N+](=O)[O-])c1,inactive
17,CCN1C(=O)[C@H]2[C@@H](c3ccc(C)cc3)N3C(=O)N(c4ccc(OC)cc4)C(=O)[C@@]3(CC)[C@H]2C1=O,0.62%
18,Cc1ccc(-n2c(SCC(=O)N/N=C/c3ccc(C)s3)nnc2-c2ccccc2)cc1,6.83%
19,Cc1ccc(C(=O)N/C(=C/c2ccco2)C(=O)NCCc2c[nH]c3ccccc23)cc1,0.17%
20,Fc1cccc(NC(=S)NCCN2CCOCC2)c1,0.255%
21,CC(C)CC(=O)NC(Nc1ccc([N+](=O)[O-])cc1)C(Cl)(Cl)Cl (centres undefined),6.29%

row,Compound,CPE inhibition
1,O=C(Nc1cccc(Cl)c1)c1ccc(Cn2cc(Cl)cn2)cc1,inactive
2,COc1cc(C#Cc2c(C=O)n(C)c3ccccc23)cc(OC)c1,8.36% (active)
3,CC(C)Cc1nc(Nc2ccc(S(=O)(=O)N3CCCC3)cc2)c2nnn(Cc3ccccc3)c2n1,19.9% (active)
4,CCC(=O)c1ccc(-c2ccccc2)cc1,inactive
5,Cc1ccc(-c2cc3nc(-c4ccc(Br)cc4)cc(N)n3n2)cc1,8.6%
6,COC(=O)[C@@]1(Cc2ccc(F)cc2)[C@H]2c3cc(C(=O)N(C)C)n(CCc4ccc(OC)c(Br)c4)c3C[C@H]2CN1C(=O)c1ccccc1,21.7% (active)
7,Cc1ccc(S(=O)(=O)NNC(=S)NC(=O)c2ccc([N+](=O)[O-])cc2)cc1,inactive
8,C#Cc1ccc([C@@H]2C=C(C(=O)O)O[C@H](OCC)[C@H]2CCCO)cc1,1.06%
9,Cc1cccc(/C(N)=N/OC(=O)c2ccc3c(c2)OCO3)c1,0.195%
10,COc1ccccc1NC(=O)c1c(Nc2ccccc2F)sc(C(=O)Nc2cccc(Cl)c2)c1N,17.3% (active)
11,CC(C)c1ccccc1NC(=O)COC(=O)Cc1c[nH]c2ccccc12,inactive
12,COc1cc(NS(=O)(=O)c2ccc(Cl)cc2)c(C(=O)O)cc1OC,0.06%
13,NS(=O)(=O)c1ccc(NC(=O)COC(=O)C2(c3ccc(F)cc3)CCCC2)cc1,0.475%
14,O=C(OC(C(=O)Nc1cc(Cl)cc(Cl)c1)c1ccccc1)C1=COCCO1 (centres undefined),32.8% (active)
15,COc1cc(C(=O)NNC(=S)NC(=O)c2ccc(Cl)cc2)cc(OC)c1OC,2.02%
16,O=C1C=C(c2ccc(Cl)c(C(F)(F)F)c2)C[C@@H](c2ccc3c(c2)OCO3)C1,7.58%
17,COc1cc(/C=C2\C(=O)N(c3ccccc3)N=C2C)ccc1Oc1ccc([N+](=O)[O-])cc1[N+](=O)[O-],12.3% (active)
18,COc1ccc(NC(=O)CN2C(=O)C(c3ccccc3)=NC23CCCCCC3)cc1,5.39%
19,CCOCC(O)CNc1ccccc1 (centres undefined),inactive
20,CC(C)CC(=O)NC(c1ccccc1Cl)c1c(O)ccc2ccccc12 (centres undefined),69% (active)
21,O=C(COc1ccc(Br)cc1Cl)NC1CCCCC1,0.99%

row,Compound,CPE inhibition
1,CC(C)c1ccc(NC(=O)COc2ccc(F)cc2C(=O)c2cnn(-c3ccccc3)c2)cc1,1.51%
2,COC(=O)c1ccc(Oc2c(Cl)cccc2[N+](=O)[O-])cc1,0.625%
3,COC(=O)c1c(NC(=O)CN2CCC3(O)CCCCC3C2c2cc(OC)ccc2OC)sc(C)c1C (centres undefined),11.8% (active)
4,O=C(N/N=C\c1ccc(-c2ccccc2[N+](=O)[O-])o1)C1COc2ccccc2O1 (centres undefined),0.26%
5,COc1cc(/C=C(\C#N)C(=O)NC2CCCCC2C)ccc1OS(=O)(=O)c1ccc(C)cc1 (centres undefined),inactive
6,COC(=O)c1c(NC(=O)COC(=O)c2ccc(Cl)cc2[N+](=O)[O-])sc2c1CCCCC2,3.41%
7,FC(F)Oc1ccccc1NC(=S)Nc1cccc(Cl)c1Cl,0.195%
8,CCCNC(=O)Cn1nc([N+](=O)[O-])c([N+](=O)[O-])c1C,inactive
9,CCc1nc2c(c(=O)c3ccccc3n2C)c(=O)n1C1CCCCCC1,13.5% (active)
10,Cc1ccc(CNC(=O)c2cc(-c3ccccc3)nn2CC2CC(c3cccnc3)=NO2)cc1 (centres undefined),inactive
11,O=C(Nc1cccc(C(F)(F)F)c1)C(Sc1ncnc2ccccc12)c1ccccc1 (centres undefined),2.71%
12,Cc1cccc(-n2c(C)cc(/C=C3/C(=N)N4C(c5ccccc5)=CSC4=NC3=O)c2C)c1,5.77%
13,Cc1cc(-c2n[nH]c(=S)n2/N=C/c2cc([N+](=O)[O-])ccc2Cl)n[nH]1,10.9% (active)
14,O=S(=O)(Nc1ccc2ccccc2c1)c1ccccc1,inactive
15,CSc1nc(N2CCOCC2)nc2ccc(C)cc12,11.8% (active)
16,CC(=O)Oc1ccc(N(C(C)=O)S(=O)(=O)c2cc([N+](=O)[O-])ccc2C)cc1,inactive
17,COC(=O)CN1C(c2ccc(OC)cc2)=Nc2ccc(Cl)cc2C1c1ccccc1 (centres undefined),7.85%
18,COc1ccc2c(c1)[C@H]1[C@H](CO2)[C@H](c2ccccc2)[C@]2(C)C(=O)Nc3cc(Cl)ccc3C(=O)N12,11%
19,O=[N+]([O-])c1ccc(CSc2nnc(Cc3ccccc3)n2-c2ccc(F)cc2)cc1,3.26%
20,COC(=O)CNC(=O)C1Nc2ccc(OC(F)(F)F)cc2C2C=CCC12 (centres undefined),0.595%
21,CCOC(=O)c1c(C)nc2ccc(Cl)cc2c1-c1ccccc1,0.765%

row,Compound,CPE inhibition
1,CC(=O)NS(=O)(=O)c1cccnc1Nc1cccc(Cl)c1C,1.49%
2,O=C(NC(Cc1c[nH]c2ccccc12)C(=O)OCC(=O)c1cccc2ccccc12)c1cccs1 (centres undefined),inactive
3,Cc1ccc(Nc2nnc(SC(C)C(=O)Nc3c(C)n(C)n(-c4ccccc4)c3=O)s2)cc1 (centres undefined),inactive
4,Cc1cccc(NC(=S)N2CCCCCC2)c1,0.335%
5,CCCCCCCNC(=O)C1(CC2CC(c3cccc(Br)c3)=NO2)CCN(C(=O)C2(C)CC2)CC1 (centres undefined),2.1%
6,NS(=O)(=O)c1cccc(NC(=O)CSc2ncc(C(F)(F)F)cc2Cl)c1,3.56%
7,C[C@@]12C(=O)Nc3ccc(F)cc3C(=O)N1[C@H]1c3cc(Br)ccc3OC[C@@H]1[C@@H]2c1ccccc1,6.78%
8,N#Cc1ccc(NC(=O)CCc2nc3ccccc3s2)cc1,inactive
9,O=C(N/N=C/c1ccc(-c2ccccc2[N+](=O)[O-])o1)[C@H]1C[C@@H]1c1ccccc1,inactive
10,COc1ccccc1NS(=O)(=O)c1cccc(C(=O)N/N=C/c2ccc3c(c2)OCCO3)c1,inactive
11,Cc1ccccc1-n1c(-c2csc(C)c2C)n[nH]c1=S,0.5%
12,COc1ccc(-c2nn(-c3ccccc3)cc2/C=C(\C#N)S(=O)(=O)c2ccccc2)cc1OC,0.055%
13,O=C(COc1ccccc1-c1ccccc1)NCCN1C(=O)S/C(=C\c2cccnc2)C1=O,2.91%
14,COc1cc(OC)cc(-c2c(C#Cc3ccsc3)c3cc(-c4cccc5[nH]ccc45)ccc3n2C)c1,6.79%
15,Nc1nonc1C(=O)NCCNS(=O)(=O)c1ccc(F)cc1,inactive
16,COc1ccc(C2CC(c3ccccc3OC(C)=O)=NN2C(=O)/C=C/c2ccccc2)cc1 (centres undefined),7.79% (active)
17,CCOC(=O)/C=C(/C)N1N=C(c2ccc(OC)cc2)CC1c1cccc([N+](=O)[O-])c1 (centres undefined),0.895%
18,COc1cccc(-c2ncc3ccccc3c2COC(=O)c2ccc(C(F)(F)F)cc2)c1,0.77%
19,CCOc1ccccc1NC(=S)NNS(=O)(=O)c1c(C)cc(C)cc1C,inactive
20,CC(CCc1ccccc1)NC(=O)Cc1ccccc1 (centres undefined),inactive
21,O=C(Nc1ccc(Cl)c(C(F)(F)F)c1)C(=O)N1CCCCC1,1.26%
